Assay [1] concerns the target Myc proto-oncogene protein (Homo sapiens) (UniProt P01106). Description: ATG_Myc_CIS: Attagene CIS-FACTORIAL HepG2 Assay for human Myelocytomatosis (Myc) Proto-Oncogene Transcription Factor (AID 2282990). The note with it: HepG2, Attagene cis-reporter transcription factor activity; actives raise or lower the signal. A digest of the protocol: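 HepG2 cells transiently transfected with multiple cis-promoter-driven reporter transcription units, so endogenous TF activity is read. After 24 h compound exposure, reporter mRNA was quantified by RT-PCR, 6-FAM labelling, HpaI digestion and capillary electrophoresis; bidirectional fit versus DMSO.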

A short description of assay [2]: ATG_NF_kB_CIS: Attagene CIS-FACTORIAL HepG2 Assay for human Nuclear Factor Kappa B (NF-kB) (AID 2282991). The note with it: HepG2 Attagene cis-factorial NF-kB reporter mRNA; actives raise or lower the signal. In a few lines:
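Read-out: reporter transcript levels quantified by RT-PCR plus capillary electrophoresis of 6-FAM-labelled, HpaI-cut fragments. Transfected HepG2 cells, 24 h compound exposure, endogenous NF-kB-driven cis element; gain or loss scored versus DMSO.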

A short description of assay [3]: ATG_Oct_MLP_CIS: Attagene CIS-FACTORIAL HepG2 Assay for human Octamer-Binding Transcription Factor (Oct) (AID 2282993). To be noted: HepG2 Attagene cis-factorial Oct reporter, mRNA; actives raise or lower the signal. In a few lines:
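Multiplexed cis-reporter assay in human liver HepG2 cells, 24 h incubation. Reporter RNA amplified and labelled, then resolved by capillary electrophoresis; DMSO serves as negative control and baseline.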

Assay [4] concerns the target Cellular tumor antigen p53 (Homo sapiens) (UniProt P04637). Description: ATG_p53_CIS: Attagene CIS-FACTORIAL HepG2 Assay for human p53 Transcription Factor (AID 2282994). The note with it: HepG2 p53 cis-element reporter, Attagene mRNA; actives raise or lower the signal. A digest of the protocol: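 In HepG2 cells, reporter transcription units under cis-regulatory promoters were transiently introduced. Following 24 h treatment, RNA was processed to labelled, digested cDNA fragments read by capillary electrophoresis; fitting was bidirectional versus DMSO.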

Assay [5] deals with human Peroxisome Proliferator-activated Receptor delta (PPARd), PPARD (gene 5467) (UniProt Q03181). Description: ATG_PPARd_TRANS: Attagene TRANS-FACTORIAL HepG2 Assay for human Peroxisome Proliferator-activated Receptor delta (PPARd) (AID 2283002; active = hit-call score of the fitted dose curve at least 0.9, where 1 is the maximum). A digest of the protocol: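 HepG2 cells transiently transfected with multiplexed GAL4-UAS reporter units and exogenous chimeric NR-Gal4 proteins; 24 h compound exposure. Reporter mRNA measured by RT-PCR, 6-FAM labelling, HpaI digestion and capillary electrophoresis; gain of signal versus DMSO.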
Chain of human Peroxisome Proliferator-activated Receptor delta (PPARd), PPARD (gene 5467) (Q03181 whole entry, looked up, the tested form may be a part): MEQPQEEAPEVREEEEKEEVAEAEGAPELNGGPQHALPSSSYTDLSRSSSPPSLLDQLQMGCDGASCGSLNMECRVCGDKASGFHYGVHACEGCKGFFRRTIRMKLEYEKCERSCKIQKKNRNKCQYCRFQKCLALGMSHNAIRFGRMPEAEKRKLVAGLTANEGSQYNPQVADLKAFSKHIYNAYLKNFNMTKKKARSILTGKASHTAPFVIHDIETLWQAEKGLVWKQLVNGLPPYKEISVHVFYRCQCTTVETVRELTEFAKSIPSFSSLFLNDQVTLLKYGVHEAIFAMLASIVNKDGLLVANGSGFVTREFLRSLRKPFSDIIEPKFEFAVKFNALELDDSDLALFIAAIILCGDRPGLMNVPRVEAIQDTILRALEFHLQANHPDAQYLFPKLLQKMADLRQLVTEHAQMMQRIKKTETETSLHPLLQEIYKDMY

Assay [6] has as its target Retinoic acid receptor alpha (Homo sapiens) (UniProt P10276). Description: ATG_RARa_TRANS: Attagene TRANS-FACTORIAL HepG2 Assay for human Retinoic Acid Receptor alpha (RARa) (AID 2283005; active = hit-call score of the fitted dose curve at least 0.9, where 1 is the maximum). A digest of the protocol: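 HepG2 cells transiently transfected with multiple reporter units expressing chimeric RARα-GAL4 fusion, with GAL4-UAS-driven reporters. After 24 h compound exposure, reporter mRNA induction quantified by RT-PCR and capillary electrophoresis with fluorescent labeling; gain-of-signal fitted relative to DMSO control.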

The target of assay [7] is Peroxisome proliferator-activated receptor gamma (Homo sapiens) (UniProt P37231). Description: ATG_PPARg_TRANS: Attagene TRANS-FACTORIAL HepG2 Assay for human Peroxisome Proliferator-activated Receptor-gamma (PPARg) (AID 2283007; active = hit-call score of the fitted dose curve at least 0.9, where 1 is the maximum). A digest of the protocol: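 Read-out: reporter mRNA induction, detected by fluorescence after RT-PCR and capillary electrophoresis. Transiently transfected human HepG2 liver cells carrying a chimeric NR-Gal4 construct were dosed for 24 h; activity was fitted upward relative to DMSO.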
Chain of Peroxisome proliferator-activated receptor gamma (Homo sapiens) (P37231 whole entry, looked up, the tested form may be a part): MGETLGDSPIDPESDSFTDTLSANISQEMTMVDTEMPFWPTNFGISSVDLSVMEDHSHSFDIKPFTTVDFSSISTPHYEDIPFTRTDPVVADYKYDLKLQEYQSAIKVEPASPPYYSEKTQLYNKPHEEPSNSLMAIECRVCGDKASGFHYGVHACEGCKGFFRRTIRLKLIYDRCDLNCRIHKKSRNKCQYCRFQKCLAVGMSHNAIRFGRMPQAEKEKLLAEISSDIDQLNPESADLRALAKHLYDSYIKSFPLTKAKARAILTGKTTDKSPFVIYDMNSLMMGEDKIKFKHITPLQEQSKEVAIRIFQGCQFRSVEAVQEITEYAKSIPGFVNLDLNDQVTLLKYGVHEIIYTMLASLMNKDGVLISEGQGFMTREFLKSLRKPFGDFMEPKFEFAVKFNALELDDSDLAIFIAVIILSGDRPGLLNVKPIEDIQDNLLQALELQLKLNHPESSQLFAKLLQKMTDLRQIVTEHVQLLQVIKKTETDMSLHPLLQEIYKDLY

The target of assay [8] is human RAR-related Orphan Receptor beta (RORb), RORB (gene 6096) (UniProt Q92753). Description: ATG_RORb_TRANS: Attagene TRANS-FACTORIAL HepG2 Assay for human RAR-related Orphan Receptor beta (RORb) (AID 2283010; active = hit-call score of the fitted dose curve at least 0.9, where 1 is the maximum). In a few lines: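 Multiplexed transcription-factor reporter assay: HepG2 cells transiently carrying NR-Gal4/GAL4-UAS constructs, 24 h treatment, mRNA quantified by RT-PCR plus capillary electrophoresis fluorescence; activity scored as induction over DMSO.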
Chain of human RAR-related Orphan Receptor beta (RORb), RORB (gene 6096) (Q92753 whole entry, looked up, the tested form may be a part): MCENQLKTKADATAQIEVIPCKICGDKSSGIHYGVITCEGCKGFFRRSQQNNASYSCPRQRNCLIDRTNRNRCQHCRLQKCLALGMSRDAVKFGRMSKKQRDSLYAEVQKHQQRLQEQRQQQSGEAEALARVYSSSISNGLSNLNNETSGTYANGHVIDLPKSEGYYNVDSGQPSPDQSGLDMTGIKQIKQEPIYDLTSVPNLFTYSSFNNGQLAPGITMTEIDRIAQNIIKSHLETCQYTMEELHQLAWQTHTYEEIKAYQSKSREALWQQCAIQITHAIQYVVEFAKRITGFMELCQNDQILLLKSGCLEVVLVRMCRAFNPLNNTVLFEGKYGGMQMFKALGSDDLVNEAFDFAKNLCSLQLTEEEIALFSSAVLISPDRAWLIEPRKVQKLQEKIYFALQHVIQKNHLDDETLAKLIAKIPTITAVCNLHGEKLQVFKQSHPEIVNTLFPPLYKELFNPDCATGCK

In assay [9] the target is human RAR-related Orphan Receptor gamma (RORg), RORC (gene 6097) (UniProt P51449). Description: ATG_RORg_TRANS: Attagene TRANS-FACTORIAL HepG2 Assay for human RAR-related Orphan Receptor gamma (RORg) (AID 2283011; active = hit-call score of the fitted dose curve at least 0.9, where 1 is the maximum). In a few lines:
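Reporter transcripts from a transfected RORg-GAL4 chimera in HepG2 cells were quantified 24 h after dosing by RT-PCR, 6-FAM labelling, HpaI digestion and capillary electrophoresis; increases over DMSO baseline were fitted.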

Assay [10] can be described thus: ATG_NRF2_ARE_CIS: Attagene CIS-FACTORIAL HepG2 Assay for human Nuclear Factor Erythroid 2 Related Factor 2 (NFR2) response to Antioxidant Response Elements (ARE) (AID 2282992). To be noted: HepG2 Attagene ARE/NRF2 reporter, transcription factor activity; actives raise or lower the signal. A digest of the protocol:
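Using transiently transfected HepG2 cells exposed for 24 h, reporter mRNA levels were determined by RT-PCR with fluorescent primer extension and capillary electrophoresis, analysed for gain or loss of signal against DMSO.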

Assay [11] concerns the target Nuclear receptor subfamily 1 group I member 2 (Homo sapiens) (UniProt O75469). Description: ATG_PXR_TRANS: Attagene TRANS-FACTORIAL HepG2 Assay for human Pregnane X Receptor (PXR) (AID 2283008; active = hit-call score of the fitted dose curve at least 0.9, where 1 is the maximum). A digest of the protocol:
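Multiplexed TRANS reporter panel in HepG2; this component tracks PXR-Gal4-driven reporter mRNA after 24 h dosing, measured by RT-PCR with capillary electrophoresis fluorescence, fitted against DMSO.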

For assay [12], the target named is human Retinoic Acid Receptor gamma (RARg), RARG (gene 5916) (UniProt P13631). Description: ATG_RARg_TRANS: Attagene TRANS-FACTORIAL HepG2 Assay for human Retinoic Acid Receptor gamma (RARg) (AID 2283009; active = hit-call score of the fitted dose curve at least 0.9, where 1 is the maximum). In a few lines: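 Gain-of-signal relative to DMSO is reported from fluorescent capillary electrophoresis of RT-PCR reporter products. These came from HepG2 cells expressing transfected RARg-GAL4 chimeras with UAS reporters, harvested 24 h after dosing.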
Chain of human Retinoic Acid Receptor gamma (RARg), RARG (gene 5916) (P13631 whole entry, looked up, the tested form may be a part): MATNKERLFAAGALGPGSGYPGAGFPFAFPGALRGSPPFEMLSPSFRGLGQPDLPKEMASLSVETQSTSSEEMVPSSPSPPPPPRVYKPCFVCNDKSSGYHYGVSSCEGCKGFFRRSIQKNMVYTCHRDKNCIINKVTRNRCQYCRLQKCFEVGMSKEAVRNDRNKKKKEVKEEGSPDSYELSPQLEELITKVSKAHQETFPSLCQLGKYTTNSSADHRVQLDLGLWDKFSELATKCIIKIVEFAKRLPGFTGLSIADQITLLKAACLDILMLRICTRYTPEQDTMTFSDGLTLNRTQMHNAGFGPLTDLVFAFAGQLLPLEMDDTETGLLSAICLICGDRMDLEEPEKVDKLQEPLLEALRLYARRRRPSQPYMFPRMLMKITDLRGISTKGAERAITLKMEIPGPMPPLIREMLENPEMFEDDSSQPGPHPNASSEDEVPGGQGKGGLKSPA

Assay [13] addresses human Peroxisome Proliferator-activated Receptor alpha (PPARa), PPARA (gene 5465) (UniProt Q07869). Description: ATG_PPARa_TRANS: Attagene TRANS-FACTORIAL HepG2 Assay for human Peroxisome Proliferator-activated Receptor alpha (PPARa) (AID 2283001; active = hit-call score of the fitted dose curve at least 0.9, where 1 is the maximum). A digest of the protocol:
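Exposure: 24 h, transiently transfected HepG2 cells. Endpoint: GAL4-UAS reporter mRNA, RT-PCR with capillary electrophoresis fluorescence. Baseline: DMSO; increases fitted.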

For assay [14], the target named is human Retinoic Acid Receptor beta (RARb), RARB (gene 5915) (UniProt P10826). Description: ATG_RARb_TRANS: Attagene TRANS-FACTORIAL HepG2 Assay for human Retinoic Acid Receptor beta (AID 2283004; active = hit-call score of the fitted dose curve at least 0.9, where 1 is the maximum). In a few lines: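 Induction of reporter mRNA from a chimeric RARb-Gal4 construct was measured by RT-PCR, FAM labelling, HpaI digestion and capillary electrophoresis. Measurements followed 24 h compound treatment of transiently transfected human HepG2 liver cells, with DMSO as baseline.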
Chain of human Retinoic Acid Receptor beta (RARb), RARB (gene 5915) (P10826 whole entry, looked up, the tested form may be a part): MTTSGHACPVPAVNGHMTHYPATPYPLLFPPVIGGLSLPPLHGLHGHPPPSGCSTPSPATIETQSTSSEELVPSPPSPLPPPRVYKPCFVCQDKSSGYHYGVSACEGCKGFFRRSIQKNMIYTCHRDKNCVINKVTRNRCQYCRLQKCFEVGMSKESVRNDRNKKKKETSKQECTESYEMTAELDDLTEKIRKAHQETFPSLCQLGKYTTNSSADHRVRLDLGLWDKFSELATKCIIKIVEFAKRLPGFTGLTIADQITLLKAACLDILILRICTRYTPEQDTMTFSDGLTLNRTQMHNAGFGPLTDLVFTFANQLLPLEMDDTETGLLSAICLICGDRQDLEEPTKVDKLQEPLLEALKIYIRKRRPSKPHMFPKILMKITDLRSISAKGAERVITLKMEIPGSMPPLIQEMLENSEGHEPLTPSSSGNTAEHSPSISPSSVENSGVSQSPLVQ

Structures are written as SMILES. Inconclusive results are not listed. Active and inactive are the calls of the source. The calls were made as follows, unless noted: active = hit-call score of the fitted dose curve at least 0.9, where 1 is the maximum; inactive = score below 0.9.

In PubChem BioAssay (EPA / NIEHS) one finds outcome and AC50 data, which are given here for seven molecules.

Chain of Cellular tumor antigen p53 (Homo sapiens) (P04637 whole entry, looked up, the tested form may be a part): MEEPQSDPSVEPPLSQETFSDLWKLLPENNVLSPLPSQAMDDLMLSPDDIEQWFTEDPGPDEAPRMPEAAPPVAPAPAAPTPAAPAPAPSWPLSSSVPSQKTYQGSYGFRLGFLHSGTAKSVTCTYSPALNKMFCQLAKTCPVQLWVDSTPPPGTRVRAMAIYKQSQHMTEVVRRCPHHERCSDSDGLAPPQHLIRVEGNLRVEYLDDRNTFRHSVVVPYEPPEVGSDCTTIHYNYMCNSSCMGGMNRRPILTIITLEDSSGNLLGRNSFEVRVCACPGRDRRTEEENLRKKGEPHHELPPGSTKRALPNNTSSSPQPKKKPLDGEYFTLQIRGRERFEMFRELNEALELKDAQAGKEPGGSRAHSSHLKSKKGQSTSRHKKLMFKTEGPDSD
Chain of Retinoic acid receptor alpha (Homo sapiens) (P10276 whole entry, looked up, the tested form may be a part): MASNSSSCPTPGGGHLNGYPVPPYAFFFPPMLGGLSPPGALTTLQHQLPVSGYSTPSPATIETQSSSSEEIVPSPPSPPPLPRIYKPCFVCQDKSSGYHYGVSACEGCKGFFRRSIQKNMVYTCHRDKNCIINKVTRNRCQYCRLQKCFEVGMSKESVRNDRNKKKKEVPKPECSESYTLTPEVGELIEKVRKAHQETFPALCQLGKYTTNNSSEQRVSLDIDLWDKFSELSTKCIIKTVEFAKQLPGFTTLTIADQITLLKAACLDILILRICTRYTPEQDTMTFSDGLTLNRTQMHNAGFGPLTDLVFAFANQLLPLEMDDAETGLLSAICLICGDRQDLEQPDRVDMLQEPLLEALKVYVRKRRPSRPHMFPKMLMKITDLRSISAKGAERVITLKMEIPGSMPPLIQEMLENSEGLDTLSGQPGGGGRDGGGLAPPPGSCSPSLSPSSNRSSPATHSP
Chain of Nuclear receptor subfamily 1 group I member 2 (Homo sapiens) (O75469 whole entry, looked up, the tested form may be a part): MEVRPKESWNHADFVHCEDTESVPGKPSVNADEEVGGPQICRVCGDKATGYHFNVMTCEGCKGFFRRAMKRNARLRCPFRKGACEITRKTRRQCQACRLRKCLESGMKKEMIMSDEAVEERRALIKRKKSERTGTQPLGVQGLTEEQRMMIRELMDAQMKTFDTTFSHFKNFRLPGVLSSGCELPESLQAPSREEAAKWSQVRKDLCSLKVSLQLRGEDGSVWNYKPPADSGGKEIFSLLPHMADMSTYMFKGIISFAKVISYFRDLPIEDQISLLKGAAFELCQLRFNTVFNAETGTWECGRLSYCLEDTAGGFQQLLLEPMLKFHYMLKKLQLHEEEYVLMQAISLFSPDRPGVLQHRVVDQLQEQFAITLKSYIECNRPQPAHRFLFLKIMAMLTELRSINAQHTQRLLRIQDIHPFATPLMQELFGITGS
Chain of Myc proto-oncogene protein (Homo sapiens) (P01106 whole entry, looked up): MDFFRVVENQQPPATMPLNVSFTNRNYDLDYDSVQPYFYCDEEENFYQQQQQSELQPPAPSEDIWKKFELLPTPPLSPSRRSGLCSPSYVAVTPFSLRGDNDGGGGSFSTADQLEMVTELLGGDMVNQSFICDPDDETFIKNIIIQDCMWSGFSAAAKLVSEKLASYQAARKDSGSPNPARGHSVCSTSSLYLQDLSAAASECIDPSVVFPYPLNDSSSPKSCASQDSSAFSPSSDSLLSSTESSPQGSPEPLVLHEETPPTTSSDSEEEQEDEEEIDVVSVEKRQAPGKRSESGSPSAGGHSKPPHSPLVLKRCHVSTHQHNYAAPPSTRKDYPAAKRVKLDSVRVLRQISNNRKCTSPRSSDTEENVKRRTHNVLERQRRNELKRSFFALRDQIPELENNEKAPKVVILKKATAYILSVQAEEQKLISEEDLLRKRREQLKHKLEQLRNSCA
Chain of human Peroxisome Proliferator-activated Receptor alpha (PPARa), PPARA (gene 5465) (Q07869 whole entry, looked up, the tested form may be a part): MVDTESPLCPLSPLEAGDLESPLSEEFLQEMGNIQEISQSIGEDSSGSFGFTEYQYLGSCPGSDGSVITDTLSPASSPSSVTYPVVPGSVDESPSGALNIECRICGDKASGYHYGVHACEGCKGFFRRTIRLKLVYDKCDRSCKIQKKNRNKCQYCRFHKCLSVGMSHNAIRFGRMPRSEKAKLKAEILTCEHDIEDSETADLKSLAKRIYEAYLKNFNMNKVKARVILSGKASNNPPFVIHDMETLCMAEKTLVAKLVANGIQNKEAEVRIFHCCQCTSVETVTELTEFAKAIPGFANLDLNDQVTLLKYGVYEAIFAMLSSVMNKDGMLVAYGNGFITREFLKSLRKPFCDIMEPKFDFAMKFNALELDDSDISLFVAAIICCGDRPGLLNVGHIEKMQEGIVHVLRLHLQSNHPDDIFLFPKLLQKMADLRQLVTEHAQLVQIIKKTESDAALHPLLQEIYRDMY

Turning to `CCCCOCC`, the outcome in assay [1], in [2], in [3], in [4], in assay [5] and in assay [6] was inactive. Also, the outcome in assay [7], in [8] and in assay [9] was inactive.
What is called AC50 is the concentration at which the activity in the assay is half-maximal. Turning to `CCN(CCC#N)c1ccc(N=Nc2ccc([N+](=O)[O-])cc2)cc1`, the molecule was called inactive in [1], in assay [2], in [4], in [7], in assay [11] and in assay [8]. Moreover, the AC50 in assay [10] is 64.7 µM (active).
Turning to `CCCCCCCC(=O)OCC(O)CO` (stereo unspecified), the result in assay [1], in [2], in assay [3], in assay [4], in assay [5] and in assay [6] was inactive. Further, the call in assay [7], in assay [11] and in assay [12] was inactive.
As to `Cc1ccc(-c2ccccc2)cc1`, the molecule was called inactive in [1], in assay [2], in [3], in assay [4], in assay [11] and in assay [8].
Regarding `COc1cccc(OC)c1O`, the molecule was classed as inactive in assay [1], in [2], in assay [3], in assay [4] and in [11].
Take `COC(CC(C)CCCC(C)(C)O)OC` (stereo unspecified): the result in assay [1], in [2], in assay [10], in assay [4], in [13] and in [14] was inactive. The molecule was classed as inactive in assay [6] and in assay [11].
Take `COc1cc([C@@H]2c3cc4c(cc3[C@@H](O[C@@H]3O[C@@H]5CO[C@@H](C)O[C@H]5[C@H](O)[C@H]3O)[C@H]3COC(=O)[C@H]23)OCO4)cc(OC)c1O`: the outcome in assay [1], in [2], in assay [10], in assay [4], in [13] and in assay [5] was inactive. Besides, in [8], the call was inactive.
